Assay results published in PubChem BioAssay (NCI).
Compounds without any hit were thinned out: in the full panel of roughly 83,000, 20% have a hit.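 Each cell line was grown in a 96-well plate and treated with one concentration of compound for 48 hours. Values below 10 were considered active.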 Unmarked numbers belong to inactive results. Active and inactive are the calls of the source.

Each compound was assayed on PC-3 prostate (assay: NCI-60 one-dose screen, 48 h (100 = growth as untreated, 0 = no growth, -100 = all killed)). Details: 10 µM.

Structure (SMILES) | growth
CS(=O)(=O)c1nccc(-c2c(-c3cccc(OCc4ccc(F)cc4)c3)nc3sccn23)n1 | 59.3%
CCOC(=O)c1cc(C(=O)c2ccc(F)cc2F)n2ccccc12 | 75.6%
O=C(N/N=C/c1ccc(Cl)cc1)c1ccccc1Nc1cccc(C(F)(F)F)c1 | 71.6%
CC(C)(C)OC(=O)N1CCc2c(sc3ncnc(N/N=C/c4ccccc4Br)c23)C1 | 48.1%
CC(C)N(CCOc1ccc(-c2nc3sccn3c2-c2ccnc(S(C)(=O)=O)n2)cc1)C(C)C | 62.5%
CN(C)CCCOc1ccc(NC2=C(Cl)C(=O)C(Nc3ccc(OCCCN(C)C)cc3)=C(Cl)C2=O)cc1 | -7.37% (active)
COc1cccc(C2C(C#N)=C(N)Oc3cc(N)ccc32)c1 (centres undefined) | 25.4%
Cc1ccc(NCCN(C)CC(C)O)c2c(=O)c3ccccc3sc12 (centres undefined) | 41%
CCCCN(CCCC)C(=O)[C@H](CC)[C@@H]1CC[C@@H](C)[C@@H]([C@H](C)[C@@H](O)[C@@H](C)C(=O)[C@H](CC)C2O[C@]3(C=C[C@@H](O)[C@]4(CC[C@@](C)([C@H]5CC[C@](O)(CC)[C@H](C)O5)O4)O3)[C@H](C)C[C@@H]2C)O1 (some centres undefined) | 4.26% (active)
CC(C)N(CCOc1cccc(-c2nc3sccn3c2-c2ccnc(S(C)(=O)=O)n2)c1)C(C)C | 72.7%
NC(=O)c1cccc(-n2ccc3cc(NC(=O)Nc4ccc(Cl)c(C(F)(F)F)c4)ccc32)n1 | 53.4%
COc1cccc(-c2nc3sccn3c2-c2cccc(S(C)(=O)=O)c2)c1 | 94.7%
COc1ccc(Cl)cc1Nc1nc(C(F)(F)F)ccc1C(=O)N/N=C/c1ccc(Cl)cc1 | 34.6%
CCOc1ccccc1/C=N\N=C\c1ccccc1O | 95.8%
CN(C)c1ccc(/C=N/NC(=O)c2ccccc2Nc2cccc(C(F)(F)F)c2)cc1 | 76.1%
COc1cc2cc(Oc3ccc(NC(=O)Nc4cccc(C(F)(F)F)c4)cc3)c(C)nc2cc1OC | 0.0827% (active)
O=C(Nc1cc(Cl)cc2c1-c1ccc(Cl)cc1C2O)C(Cl)Cl (centres undefined) | 67.7%
C/C(=N\O)c1ccc(NC(=O)CSc2nnc(-c3ccccc3)n2-c2ccccc2)cc1 | 73.7%
CCN(CC)CCCOc1cccc2c1C(=O)c1cccc(OCCCN(CC)CC)c1C2=O | 33.2%
